# Where a name gives a salt, the structure may show the parent alone. ± gives the standard deviation of the averaged measurements.
# System: E18 rat cortical neuron-glia co-culture
# Assay: fiber score / MBP score (myelination specific beyond OL differentiation) (ratio); higher = more myelination-specific MBP alignment
# Conditions: 1 µM; treatment time: 8 days (DIV5-DIV13)
# Method in brief: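 Primary E18 rat cortical co-cultures (papain-dissociated, 20,000 cells/well on poly-d-lysine/laminin 96-well plates) received library compounds at 1 or 5 µM in myelination medium from DIV5 to DIV13. Cells were fixed in 4 % paraformaldehyde and immunostained for MBP and Olig2 with DAPI, and four 10X fields per well in duplicate wells were analysed. The read-out is fiber score (continuous MBP fiber length per Olig2+ nucleus) divided by MBP score (thresholded MBP area × intensity per Olig2+ nucleus).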
row,SMILES,fiber score / MBP score
1,O=c1c(O[C@@H]2O[C@H](CO)[C@@H](O)[C@H](O)[C@H]2O)c(-c2ccc(O)c(O)c2)oc2cc(O)cc(O)c12 [Isoquercitrin],1.09
2,CC1(C)S[C@@H]2[C@H](NC(=O)[C@H](N)c3ccc(O)cc3)C(=O)N2[C@H]1C(=O)O [Amoxicillin],0.764
3,NC12CC3CC(CC(C3)C1)C2 [Amantadine],0.736
4,Cc1[nH]c(=O)c(C#N)cc1-c1ccncc1 [Milrinone],0.762
5,CCCC(=O)Nc1ccc(OCC(O)CNC(C)C)c(C(C)=O)c1 (configuration not stated) [Acebutolol],0.757
6,O=C(NCCO[N+](=O)[O-])c1cccnc1 [Nicorandil],0.852
7,CN(C)CCC(c1ccc(Cl)cc1)c1ccccn1 (configuration not stated) [Chlorpheniramine],0.721 ± 0.13
8,Nc1nc(N)nc(-c2cc(Cl)ccc2Cl)n1 [Irsogladine],0.913
9,CC(=O)SCC(Cc1ccccc1)C(=O)NCC(=O)OCc1ccccc1 (configuration not stated) [Racecadotril],0.715
10,CC(=O)Nc1ccc(CC(=O)O)cc1 [Actarit],0.756
11,CCN(CC)CCNC(=O)c1cc(Cl)c(N)cc1OC [Metoclopramide],0.848
12,CCOC(=O)C1=C(C)NC(C)=C(C(=O)OC)C1c1cccc(Cl)c1Cl (configuration not stated) [Felodipine],1.27
13,CN1CCN(C2=Nc3cc(F)ccc3Cc3ccccc32)CC1 [Fluperlapine],1.15

# Same assay, conditions: 5 µM; treatment time: 8 days (DIV5-DIV13)
row,SMILES,fiber score / MBP score
1,NC(=O)c1cccnc1 [Niacinamide],0.901
2,CCOC(=O)C1=C(C)NC(C)=C(C(=O)OC)C1c1cccc([N+](=O)[O-])c1 (configuration not stated) [Nitrendipine],1.09
3,CC(C)NCC(O)COc1ccc(CCOCC2CC2)cc1 (configuration not stated) [Betaxolol],0.615
4,CNNCc1ccc(C(=O)NC(C)C)cc1 [Procarbazine],1.09
5,NC(=O)N1c2ccccc2CC(=O)c2ccccc21 [Oxcarbazepine],1.17
6,CC1CNc2c(cccc2S(=O)(=O)N[C@@H](CCCNC(=N)N)C(=O)N2CC[C@@H](C)C[C@@H]2C(=O)O)C1 (some centres not stated) [Argatroban],0.566
7,C=C1/C(=C\C=C2/CCC[C@]3(C)[C@@H]([C@H](C)/C=C/[C@@H](O)C4CC4)CC[C@@H]23)C[C@@H](O)C[C@@H]1O [Calcipotriene],0.6
8,CC(C)(C#N)c1cc(Cn2cncn2)cc(C(C)(C)C#N)c1 [Anastrozole],0.734
9,CC(C)[C@H]1CC[C@H](C(=O)N[C@H](Cc2ccccc2)C(=O)O)CC1 [Nateglinide],0.739
10,C[C@]12CC[C@@H]3c4ccc(OS(=O)(=O)O)cc4CC[C@H]3[C@@H]1CCC2=O [Estrone sulfate],1.16
11,CC(C)(C)NC[C@H](O)COc1nsnc1N1CCOCC1 [Timolol],1.02
12,COc1cc(C[C@@H](CO)[C@H](CO)Cc2ccc(O)c(OC)c2)ccc1O [Secoisolariciresinol],0.777
13,CN1CCN(CC/C=C2/c3ccccc3Sc3ccc(S(=O)(=O)N(C)C)cc32)CC1 [Thiothixene],1.29
14,CN1CCN(c2c(F)cc3c(=O)c(C(=O)O)cn4c3c2SCC4)CC1 [Rufloxacin],0.68
15,Cc1ccnc2c1NC(=O)c1cccnc1N2C1CC1 [Nevirapine],0.851
16,O=C(O)COCCN1CCN(C(c2ccccc2)c2ccc(Cl)cc2)CC1 (configuration not stated) [Cetirizine],1.11
17,Cc1cccc(Nc2ccncc2S(=O)(=O)NC(=O)NC(C)C)c1 [Torsemide],0.949
18,Cc1ncc([N+](=O)[O-])n1CCO [Metronidazole],0.794
19,CC(=O)[C@H]1CC[C@H]2[C@@H]3CCC4=CC(=O)CC[C@]4(C)[C@H]3CC[C@]12C [Progesterone],0.552
20,CO[C@@]1(NC(=O)Cc2cccs2)C(=O)N2C(C(=O)O)=C(COC(N)=O)CS[C@@H]21 [Cefoxitin],0.686
21,CC(=O)N1CCN(c2ccc(OCC3COC(Cn4ccnc4)(c4ccc(Cl)cc4Cl)O3)cc2)CC1 (configuration not stated) [Ketoconazole],0.267
22,C#C[C@]1(OC(C)=O)CC[C@H]2[C@@H]3CCC4=CC(=O)CC[C@@H]4[C@H]3CC[C@@]21C [Norethisterone acetate],0.989
23,NS(=O)(=O)c1cc2c(cc1Cl)N=CNS2(=O)=O [Chlorothiazide],0.841
24,C[C@]12CCC(=O)C=C1CC[C@@H]1[C@@H]2C(=O)C[C@@]2(C)[C@H]1CC[C@]2(O)C(=O)CO [Cortisone],0.764

# Reference: the supplement of paper PMC4840960
